# Menin-MLL TR inh = inhibitors of human menin-MLL interaction, mutant MLL peptide | Potency, µM (titrated, usually from 61.6 µM), without a hit: at the highest dose FP activity change, negative = inhibition, usual class: inhibitors | 0.23% of 270,000 active | Menin + Texas Red MLL mutant peptide, fluorescence polarization | AID 1768 | O00255; active = well fitted inhibition curve with a large enough effect in the polarisation, with a control signal flat, not every such curve was filed as active; inconclusive = small, poorly fitted or top-dose-only effect, or effect the other way, or a change in a side signal; inactive = no such curve, though single readings can be large or run the other way; the % refers to the polarisation; note: potency is the fitted concentration of half-maximal effect; % of control where 0% means no effect
# Menin MLL FP FL = displaces fluorescein MLL peptide from human menin. FP activity change, % at 61.4 µM. 290,000 tested, under 10 active. Fluorescence polarization, fluorescein-MLL peptide displacement from menin; active = well fitted curve in the direction sought with a large enough effect in the polarisation, not every such curve was filed as active; inconclusive = small, poorly fitted or top-dose-only effect, or effect the other way, or a change in a side signal; inactive = no such curve, though single readings can be large or run the other way; the % refers to the polarisation; note: % of control where 0% means no effect
# ERG Ets-DNA blk = inhibitors of human ERG Ets domain-DNA interaction; P11308; fluorescence polarization, His-ERG Ets domain / labelled DNA; Potency, µM (titrated, usually from 76.9 µM), without a hit: top-dose FP activity, negative = inhibition, hits mostly inhibitors; 0.028% of 370,000 active; AID 624246; active = well fitted inhibition curve with a large enough effect in the polarisation, with a control signal flat; inconclusive = small, poorly fitted or top-dose-only effect, or effect the other way, or a change in a side signal; inactive = no such curve, though single readings can be large or run the other way; the % refers to the polarisation;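 note: polarization taken with two DNA probes labelled with fluorescein and Texas red; potency is the fitted concentration of half-maximal effect; % of control where 0% means no effect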
# Target sequence (P11308 whole entry, looked up, the tested form may be a part): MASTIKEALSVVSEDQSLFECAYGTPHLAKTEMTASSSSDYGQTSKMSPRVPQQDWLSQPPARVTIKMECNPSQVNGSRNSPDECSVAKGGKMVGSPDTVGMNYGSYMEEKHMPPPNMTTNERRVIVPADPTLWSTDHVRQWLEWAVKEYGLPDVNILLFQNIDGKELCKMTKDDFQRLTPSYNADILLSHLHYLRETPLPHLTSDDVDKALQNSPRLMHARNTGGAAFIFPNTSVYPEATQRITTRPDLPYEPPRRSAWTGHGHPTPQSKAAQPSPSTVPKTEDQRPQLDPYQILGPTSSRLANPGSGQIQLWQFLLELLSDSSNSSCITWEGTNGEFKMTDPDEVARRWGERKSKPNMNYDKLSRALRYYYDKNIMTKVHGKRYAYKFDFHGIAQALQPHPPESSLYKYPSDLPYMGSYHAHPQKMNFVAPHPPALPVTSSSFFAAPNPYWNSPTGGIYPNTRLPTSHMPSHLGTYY
#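 His-tagged ERG Ets domain (1 uM in the protein solution; 300mM KCl, 50mM Tris-HCl, 1mM EDTA, 1mM DTT, pH 7.5) received compound, then a probe mix of 5 nM fluorescein-DNA and 100nM Texas-615-DNA. Fluorescence polarization was read for both dyes.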
# CXXC DNA block = blocks binding of human MLL CXXC domain to DNA; 0.037% of 290,000 active; Potency, µM (doses to about 115 µM), without a hit: at the top dose activity change, negative = inhibition, hits mostly inhibitors; AID 2662; MLL-CXXC / FITC-HOXA9 DNA fluorescence polarization; active = well fitted inhibition curve with a large enough effect in the polarisation, with a control signal flat, not every such curve was filed as active; inconclusive = small, poorly fitted or top-dose-only effect, or effect the other way, or a change in a side signal; inactive = no such curve, though single readings can be large or run the other way; the % refers to the polarisation; note: potency is the fitted concentration of half-maximal effect
#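 Fluorescence polarization: 7 uM MLL-CXXC (stock) preincubated 5 min with compounds, then 50 nM fluorescein-HOX-A9 DNA (stock) added; 30 min ambient. Buffer 50 mM Tris-HCl pH 7.5, 50 mM NaCl, 1 mM DTT, 0.05% BSA.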
# RGS12 GoLoco inh-1 = inhibitors of human Gai1-RGS12 GoLoco interaction (red fluorophore); P63096; 0.44% of 230,000 active; Gai1:RGS12 GoLoco peptide FP, rhodamine, 10 min; Potency, µM (series often up to 61.6 µM), inactives show at the highest dose activity, negative = inhibition, hits mostly inhibitors; active = well fitted inhibition curve with a large enough effect, not every such curve was filed as active; inactive = no such curve, though single readings can be large or run the other way; note: potency is the fitted concentration of half-maximal effect; % is set by controls: 0 for no effect and ±100 for the full control effect; nearly all actives have a fitted effect of over 30% in size
# Target sequence (P63096 whole entry, looked up): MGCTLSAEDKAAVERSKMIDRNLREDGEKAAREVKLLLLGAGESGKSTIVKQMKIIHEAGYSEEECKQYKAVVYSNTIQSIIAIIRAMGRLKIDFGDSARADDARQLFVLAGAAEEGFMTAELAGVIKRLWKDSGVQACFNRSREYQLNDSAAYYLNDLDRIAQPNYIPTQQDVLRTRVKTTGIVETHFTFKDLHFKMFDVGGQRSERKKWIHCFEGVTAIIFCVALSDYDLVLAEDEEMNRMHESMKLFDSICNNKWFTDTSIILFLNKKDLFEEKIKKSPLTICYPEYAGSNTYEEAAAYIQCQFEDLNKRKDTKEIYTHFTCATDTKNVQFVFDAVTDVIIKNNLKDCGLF
# RGS12 GoLoco inh-2 = RGS12 (human) GoLoco motif inhibition, red FP; shares compounds with RGS12 GoLoco inh-1; Potency, µM (doses to about 57.1 µM), inactives show at the highest dose activity, negative = inhibition, usual class: inhibitors; 50% of 110 active; Gai1/rhodamine-RGS12 GoLoco peptide fluorescence polarization
# MLL CXXC Fl = MLL CXXC-DNA interaction inhibition, fluorescein FP | Potency, µM (top dose mostly 345 µM), for the others: at the highest dose activity change, negative = inhibition, hits mostly inhibitors | MLL CXXC-DNA binding, fluorescein FP | 70% of 200 active | shares compounds with CXXC DNA block; note: potency is the fitted concentration of half-maximal effect; nearly all actives have a fitted effect of over 80% in size
# MLL CXXC FP-TR = MLL CXXC-DNA interaction inhibition, Texas Red FP; shares compounds with CXXC DNA block; MLL CXXC-DNA binding, Texas Red fluorescence polarization; Potency, µM (top dose mostly 345 µM), for the others: at the highest dose activity change, negative = inhibition, actives largely listed as inhibitors; 40% of 200 active; note: potency is the fitted concentration of half-maximal effect; % is set by controls: 0 for no effect and ±100 for the full control effect; nearly all actives have a fitted effect of over 75% in size
# MLL CXXC TRF = MLL CXXC-DNA interaction inhibition, HTRF readout | shares compounds with CXXC DNA block | MLL CXXC-DNA binding, HTRF, biochemical | Potency, µM (top dose mostly 172 µM), for inactives: top-dose activity change, negative = inhibition, usual class: inhibitors | 30% of 210 active; note: % is set by controls: 0 for no effect and ±100 for the full control effect; nearly all actives have a fitted effect of over 80% in size
# Starred values were filed as active, the others as inactive; u = inconclusive; x = no result shown; ! = a repeat was not active; [ ] = dose if it differs, or a comment. The full list was thinned out, with hits kept by preference. Unless noted, calls come from the whole dose curve; as a rule, active = well fitted inhibition curve with a large enough effect; inconclusive = small, poorly fitted or top-dose-only effect; inactive = no such curve, though single readings can be large or run the other way.
SMILES,Menin-MLL TR inh,Menin MLL FP FL,ERG Ets-DNA blk,CXXC DNA block,RGS12 GoLoco inh-1,others
C[C@@H]1O[C@H](C[N+](C)(C)C)CS1,-4%,-3,x,-18%,32µM*,
O=C1NC(=O)C(=Cc2cn(CCOc3ccc4c(c3)OCO4)c3ccccc23)C(=O)N1,-11%,u,-3%,35µM*,109%,MLL CXXC Fl=159µM*;MLL CXXC FP-TR=u;MLL CXXC TRF=-10%
Cc1cc(/C=C2\C(=O)NC(=O)N(Cc3ccco3)C2=O)c(C)n1-c1ccc(C(=O)O)cc1,x,13,12%,28µM*,7%,MLL CXXC Fl=1.4µM*;MLL CXXC FP-TR=142µM*;MLL CXXC TRF=-14%
NNc1nncn1N,x,x,x,x,-1%[14.2 µM],
CCOS(C)(=O)=O,x,x,12%,x,22µM*,
C[N+]12CCC(CC1)C(=C(c1ccccc1)c1ccccc1)C2,-4%,7,-2%,2%,11µM*,RGS12 GoLoco inh-2=14µM*
N[C@H](Cc1ccc(O)cc1)C(=O)O,-20%[24.8 µM],u,x,x,-1%,
O=C(O)c1ccc(-c2ccc3cc(C45CC6CC(CC(C6)C4)C5)c(O)cc3c2)cc1,u,0,x,x,x,
Cc1c(Cl)cccc1N1C(=O)NC(=O)/C(=C\c2cc(C)n(-c3cccc(C(=O)O)c3C)c2C)C1=O,32%,13,-4%,u,x,MLL CXXC Fl=7.1µM*;MLL CXXC FP-TR=71µM*;MLL CXXC TRF=-9%
C[n+]1c2cc(N)ccc2cc2ccc(N)cc21,-9%,u,35µM*,u,-42%,MLL CXXC Fl=0.63µM*;MLL CXXC FP-TR=142µM*;MLL CXXC TRF=97µM*
Cc1ccc(N2C(=O)NC(=O)/C(=C\c3cc(C)n(-c4cc(C(=O)O)cc(C(=O)O)c4)c3C)C2=O)cc1,-7%,3,-5%,8.9µM*,x,MLL CXXC Fl=36µM*;MLL CXXC FP-TR=40µM*;MLL CXXC TRF=122µM*
C[N+]12CCC(CC1)C(C(O)(c1ccccc1)c1cccs1)C2 (configuration not stated),-11%,-5,x,-4%,3.5µM*,RGS12 GoLoco inh-2=25µM*
CC(C)N1C(=O)CC2(CC[N+](C)(CCOC(=O)C(O)(c3ccccc3)c3ccccc3)CC2)C1=O (configuration not stated),-2%,-1,6%,-5%,16µM*,
O=C1NC(=O)C2C1C1(Cl)C(Cl)=C(Cl)C2(Cl)C1(Cl)Cl (configuration not stated),x,x,10%,x,x,
CCOC(=O)N1CCN(/[N+]([O-])=N/Oc2ccc([N+](=O)[O-])cc2[N+](=O)[O-])CC1C (configuration not stated),33%,-1,x,x,x,
O=C(O)[C@@H](O)[C@@H](O)C1[O][Sb][O][C@@H]1CO (some centres not stated),x,x,x,x,4%[14.2 µM],
O=C(O)C(C(=O)O)P(=S)(S)c1ccccc1 (configuration not stated),x,x,x,x,3%[14.2 µM],
CNC(=O)OCc1n(C)cc[n+]1C,14%,1,0%,2%,1.8µM*,
Nc1ccc2ccccc2c1,x,x,-5%,x,5%,
O=[As](O)(O)c1ccc(Cc2ccc([As](=O)(O)O)cc2)cc1,x,x,x,x,1%[14.2 µM],
O=C1C=CC(=O)C=C1,6%,0,3%,-8%,1.8µM*!,
CCCCCSc1cc(OC)c(CCN)cc1OC,-23%,3,1%,0%,-11%,
C[C@]12CC[C@@H]3[C@H](CCC4=CC(=O)CC[C@]43C)[C@]1(O)CC[C@@]2(O)C(=O)CO,x,x,x,x,-8%[14.2 µM],
CCCCC/C=C\C/C=C\C/C=C\C/C=C\CCCC(=O)NCCc1ccc(O)c(O)c1,u,2,x,x,-11%,
CN1[C@H]2CC(OC(=O)[C@H](CO)c3ccccc3)C[C@H]1[C@H]1O[C@H]12 (some centres not stated),1%,4,x,1%,4%,
SMILES,Menin-MLL TR inh,Menin MLL FP FL,ERG Ets-DNA blk,CXXC DNA block,RGS12 GoLoco inh-1,others
C[C@]12CC[C@@H]3c4cc(O)c(O)cc4CC[C@H]3[C@@H]1CC[C@@H]2O,u,1,1%,3%,7.9µM*,
CS(=O)(=O)O[C@H]1CN2CCC1CC2,x,x,x,x,5%[14.2 µM],
O=C(O)CNC(=O)c1ccc([As](=O)(O)O)cc1,x,x,x,x,-3%[14.2 µM],
CCCC[N+]12CCC(CC1)C(Cc1ccccc1)C2 (configuration not stated),x,3,6%,-7%,2%,RGS12 GoLoco inh-2=4%
CCn1c(C)[n+](CC(O)COCC2CC=CCC2)c2ccccc21 (configuration not stated),-1%,4,3%,-19%,2.2µM*,RGS12 GoLoco inh-2=14µM*
CC1(C)N=C(N)N=C(N)N1c1cccc(C(=O)Nc2ccc(S(=O)(=O)F)cc2)c1,x,x,x,x,0%[14.2 µM],
Cc1cc(/C=C2\C(=O)NC(=O)N(Cc3ccccc3Cl)C2=O)c(C)n1-c1ccc(C(=O)O)cc1,u,18,8%,u,46%,MLL CXXC Fl=14µM*;MLL CXXC FP-TR=50µM*;MLL CXXC TRF=u
Cc1cc(/C=C2\C(=O)NC(=O)N(c3cccc(F)c3)C2=O)c(C)n1-c1ccc(C(=O)O)c(Cl)c1,23%,u,19%,13µM*,x,MLL CXXC Fl=12%;MLL CXXC FP-TR=89µM*;MLL CXXC TRF=-7%
CC[N+](C)(CC)CCCOC(=O)C(O)(c1ccccc1)C1CCCCC1 (configuration not stated),0%,4,-2%,2%,6.3µM*,
Cc1cc(/C=C2\C(=O)NC(=O)N(c3ccc(F)cc3)C2=O)c(C)n1-c1ccc(C(=O)O)cc1,7%,u,7%,u,27%,MLL CXXC Fl=36µM*;MLL CXXC FP-TR=100µM*;MLL CXXC TRF=-12%
N[C@@H](CSC1c2ccccc2-c2ccccc21)C(=O)O,x,x,x,x,5%[14.2 µM],
CCC[N+]12CCC(CC1)C(C(O)(c1ccccc1)c1ccccc1)C2 (configuration not stated),x,0,2%,0%,10%,
NC(N)=NCCN=C(N)N,x,x,x,x,-1%[14.2 µM],
CCCCOP(=O)(OCCCC)C(Nc1ccc(C(=O)OCC)cc1)c1ccncc1 (configuration not stated),3.2µM*,-14,-2%,12%,x,
[Cl][Pd][Cl].[S-]C1=C2N=CN[C-]2[NH+]=C[N-]1.[S-]c1ncnc2[nH]cnc12,x,x,x,x,-5%[14.2 µM],
Cc1cccc([N+](=O)[O-])c1,x,x,14%,x,25µM*,
CN(N=O)c1cc(O)ccc1O,u,-1,x,-6%,5.6µM*,RGS12 GoLoco inh-2=u
CN1CC=C2C(C#N)=C(N)C(C#N)(C#N)C(c3ccncc3)C2C1 (configuration not stated),u,u,-16%,u,25µM*,
CCC(C(=O)O)C1CCC(C)C(C(C)C(O)C(C)C(=O)C(CC)C2OC3(C=CC(O)[C@@]4(CC[C@](C)(C5CC[C@@](O)(CC)C(C)O5)O4)O3)C(C)CC2C)O1 (some centres not stated),-20%,u,x,-3%,28µM*,
